From PubChem BioAssay
Inconclusive results are not listed. Calls of active or inactive are those of the source. Unless noted, the limit is not given here; nearly all actives have AC50 up to about 26 µM.

Experiment: growth inhibition of DIPG cells – cell-based, MIPE4.0 library, CellTiter-Glo luminescence, qHTS (AID 1347066; cut-off not given, nearly all actives have AC50 up to about 30 µM)
Conditions: SU-DIPG-VI viability, CellTiter-Glo ATP luminescence
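Also: cells exposed to compound for 48 hours before readout.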

**Q.** Which outcome does the source give for `CC(C)C[C@@H](N)[C@H](O)C(=O)N[C@H](C(=O)N[C@H](C(=O)N[C@@H](CC(=O)O)C(=O)O)C(C)C)C(C)C` here?
**A.** Its outcome is “inactive”.

**Q.** With `COc1c(OCCCN2CCOCC2)ccc2c3n(c(=NC(=O)c4cnc(N)nc4)nc12)CCN3` as the compound, how does the AC50 read?
**A.** The AC50 was 0.0457 µM (active).

**Q.** Which AC50 does the source give for `Cc1cc(Nc2cc(CN3CCOCC3)c3nc(C)c(Cc4ccc(Cl)cc4F)n3n2)n[nH]1` here?
**A.** Its AC50 is 23.5 µM (active).

**Q.** Which outcome does the source give for `N#Cc1c(NC(=O)c2cccc3ccccc23)sc2c1CCCC2` here?
**A.** Its outcome is “inactive”.

**Q.** Which outcome does the source give for `COc1ccccc1[C@H](c1cccc2ccccc12)[C@@](C)(C#N)C(=O)N1CCC(c2cccc(C(F)(F)F)c2)CC1` here?
**A.** Its outcome is “inactive”.

**Q.** Which AC50 does the source give for `CC(C)CNc1ccnc(NCc2csc(-c3ccccc3)n2)n1` here?
**A.** Its AC50 is 20.9 µM (active).

**Q.** With `COC(=O)c1ccc2c(C(=Nc3ccc(N(C)C(=O)CN4CCN(C)CC4)cc3)c3ccccc3)c(O)[nH]c2c1` as the compound, how does the outcome read?
**A.** The outcome was “inactive”.

Experiment: JHH-DIPG-1 glioma cell viability, MIPE5.0 library, CellTiter-Glo luminescence, qHTS (AID 1347067)
Conditions: JHH-DIPG-1 glioma viability, CellTiter-Glo ATP luminescence

**Q.** Which AC50 does the source give for `N#CCNC(=O)c1ccc(-c2ccnc(Nc3ccc(N4CCOCC4)cc3)n2)cc1` here?
**A.** Its AC50 is 13.2 µM (active).

**Q.** Which outcome does the source give for `COc1ccc2c(c1)CC[C@@H]1[C@@H]2CC[C@]2(C)[C@@H](NCCCCCCN3C(=O)C=CC3=O)CC[C@@H]12` here?
**A.** The outcome was “inactive”.

**Q.** Which AC50 does the source give for `CC1(C)CCC2=C(O1)c1ccccc1C(=O)C2=O` here?
**A.** The AC50 was 7.42 µM (active).

**Q.** Which outcome does the source give for `CNC(=O)c1c(-c2ccc(F)cc2)oc2cc(N(CCO)S(C)(=O)=O)c(C3CC3)cc12` here?
**A.** Its outcome is “inactive”.

**Q.** Which AC50 does the source give for `Cc1ncc(-c2ccnc(Nc3ccc(S(C)(=O)=O)cc3)n2)n1C(C)C` here?
**A.** The AC50 was 4.68 µM (active).

**Q.** For `CCOc1cc(/C=C2/C(=O)N(c3ccccc3)N=C2C)cc(Cl)c1OCC(=O)OC`, which outcome is on record?
**A.** The outcome was “inactive”.

**Q.** With `C#CCN(C)CC1=Cc2ccccc2Oc2ccccc21` as the compound, how does the outcome read?
**A.** Its outcome is “inactive”.

**Q.** Which outcome does the source give for `C/C(O)=C(\C#N)C(=O)Nc1ccc(C(F)(F)F)cc1` here?
**A.** The outcome was “inactive”.

**Q.** With `O=C(Nc1ccccc1-c1cn2c(CN3CCNCC3)csc2n1)c1cnc2ccccc2n1` as the compound, how does the AC50 read?
**A.** The AC50 was 3.72 µM (active).

**Q.** For `COc1cc(C(C)C)c(Oc2cnc(NC(CO)CO)nc2N)cc1I`, which outcome is on record?
**A.** The outcome was “inactive”.

**Q.** With `O[C@@H](COc1cccc2ncccc12)CN1CCN(C2c3ccccc3[C@@H]3[C@H](c4ccccc42)C3(F)F)CC1` (some centres undefined) as the compound, how does the AC50 read?
**A.** Its AC50 is 23.5 µM (active).

**Q.** Which AC50 does the source give for `COc1ccc(-c2ccc3c(N4CCOCC4)nc(N4C[C@@H](C)O[C@@H](C)C4)nc3n2)cc1CO` here?
**A.** Its AC50 is 1.05 µM (active).

**Q.** Which AC50 does the source give for `CC(C)c1cc(C(C)C)c(CC(=O)NS(=O)(=O)Oc2c(C(C)C)cccc2C(C)C)c(C(C)C)c1` here?
**A.** The AC50 was 11.8 µM (active).

**Q.** Which AC50 does the source give for `Clc1ccc(COC(Cn2ccnc2)c2ccc(Cl)cc2Cl)c(Cl)c1` (centres undefined) here?
**A.** Its AC50 is 20.9 µM (active).

**Q.** With `COc1cc(C)c(Sc2cnc(NC(=O)c3ccc(CNC(C)C(C)C)cc3)s2)cc1C(=O)N1CCN(C(C)=O)CC1` (centres undefined) as the compound, how does the AC50 read?
**A.** Its AC50 is 16.6 µM (active).

**Q.** Which outcome does the source give for `COc1cc(F)c(C(C)C)cc1-c1ccc(C(F)(F)F)cc1CN1C(=O)O[C@H](c2cc(C(F)(F)F)cc(C(F)(F)F)c2)[C@@H]1C` here?
**A.** Its outcome is “inactive”.

**Q.** With `CCOc1cc2ncc(C#N)c(Nc3ccc(OCc4ccccn4)c(Cl)c3)c2cc1NC(=O)/C=C/CN(C)C` as the compound, how does the AC50 read?
**A.** Its AC50 is 5.25 µM (active).

**Q.** With `CC[C@@]1([C@@H]2O[C@@H]([C@H]3O[C@@](O)(CO)[C@H](C)C[C@@H]3C)C[C@@H]2C)CC[C@H]([C@]2(C)CC[C@]3(C[C@H](O)[C@@H](C)[C@@H]([C@@H](C)[C@@H](OC)[C@H](C)C(=O)O)O3)O2)O1` as the compound, how does the AC50 read?
**A.** Its AC50 is 0.288 µM (active).

**Q.** With `CC(C)C[C@@H](N)[C@H](O)C(=O)N[C@H](C(=O)N[C@H](C(=O)N[C@@H](CC(=O)O)C(=O)O)C(C)C)C(C)C` as the compound, how does the outcome read?
**A.** The outcome was “inactive”.

**Q.** For `COc1c(OCCCN2CCOCC2)ccc2c3n(c(=NC(=O)c4cnc(N)nc4)nc12)CCN3`, which AC50 is on record?
**A.** The AC50 was 0.191 µM (active).

**Q.** With `CC(=O)O/N=C1/C(c2c(O)[nH]c3cc(Br)ccc23)=Nc2ccccc21` as the compound, how does the AC50 read?
**A.** The AC50 was 29.5 µM (active).

**Q.** For `CC1=C[C@@H]2[C@H]([C@@H](O)C[C@@]3(C)[C@H]2C[C@@H](C)[C@]3(O)C(=O)CO)[C@@]2(C)Cc3cnn(-c4ccccc4)c3C=C12`, which AC50 is on record?
**A.** The AC50 was 11.8 µM (active).

**Q.** Which AC50 does the source give for `COc1cc2nccc(Oc3ccc(NC(=O)Nc4cc(C)on4)c(Cl)c3)c2cc1OC` here?
**A.** The AC50 was 14.8 µM (active).

**Q.** For `Cc1cc(Nc2cc(CN3CCOCC3)c3nc(C)c(Cc4ccc(Cl)cc4F)n3n2)n[nH]1`, which AC50 is on record?
**A.** Its AC50 is 3.32 µM (active).

**Q.** With `CC(N[C@H]1CCCC[C@@H]1NC(=O)c1ccc(Cl)cc1)c1cccc2ccccc12` (some centres undefined) as the compound, how does the AC50 read?
**A.** The AC50 was 9.34 µM (active).

**Q.** With `N#Cc1c(NC(=O)c2cccc3ccccc23)sc2c1CCCC2` as the compound, how does the AC50 read?
**A.** Its AC50 is 0.263 µM (active).

**Q.** Which outcome does the source give for `COc1ccccc1[C@H](c1cccc2ccccc12)[C@@](C)(C#N)C(=O)N1CCC(c2cccc(C(F)(F)F)c2)CC1` here?
**A.** Its outcome is “inactive”.
